Laboratory results from PubChem BioAssay (NCI).
This is part of a sample that, as a whole, favours compounds with a hit. Of some 79,000 tested, about 15% had one in any assay. Rule as the data show it: active = growth inhibition above about 70%; inactive = the rest.

Assays:
[1] = NCI Yeast Anticancer Drug Screen. Data for the rad50 strain (AID 155);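 also: 0% = growth of vehicle-only cultures of the same strain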; conditions: S. cerevisiae rad50 strain growth inhibition; at 50.0 µM; hits give high values
How it was run: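 Growth of the mutant yeast was measured after compound exposure and referenced to vehicle-treated cultures.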

[2] = NCI Yeast Anticancer Drug Screen. Data for the mec2-1 strain (AID 157); conditions: S. cerevisiae mec2-1 strain, at 50.0 µM, hits give high values
How it was run: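 Compounds were applied to mec2-1 yeast cells. Their growth was then compared with that of vehicle-treated cultures to give growth inhibition.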

[3] = NCI Yeast Anticancer Drug Screen. Data for the sgs1 mgt1 strain (AID 161);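 also: 0% = growth of cultures given vehicle only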; conditions: S. cerevisiae sgs1 mgt1 strain, at 50.0 µM, hits give high values
How it was run: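 Compounds are added to genetically altered yeast, and growth is compared with cultures given vehicle alone to give percent inhibition.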

[4] = NCI Yeast Anticancer Drug Screen. Data for the cln2 rad14 strain (AID 165);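 also: 0% = growth equal to vehicle treated cultures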; conditions: S. cerevisiae cln2 rad14 strain, at 50.0 µM, hits give high values
How it was run: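 Strain: cln2 rad14 yeast, altered in cell cycle control and DNA damage repair. Read-out: growth inhibition vs vehicle.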

[5] = NCI Yeast Anticancer Drug Screen. Data for the bub3 strain (AID 167); conditions: S. cerevisiae bub3 mutant strain, at 50.0 µM, hits give high values
How it was run: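 Whole-cell yeast assay. The mutant strain was incubated with compounds, and growth inhibition was determined by comparison with vehicle-treated cells.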

[6] = NCI Yeast Anticancer Drug Screen. Data for the mlh1 rad18 strain (AID 175); conditions: S. cerevisiae mlh1 rad18 strain growth inhibition; at 50.0 µM; hits give high values
How it was run: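 A repair-deficient yeast strain is exposed to test compound, and growth is scored relative to vehicle-treated controls.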

Measured: growth inhibition

CC1=Nc2cc(C)c(C)cc2NC(=O)C1
inactive: [1] -16.8% | [2] -43.9% | [3] -6.1% | [4] 20.4% | [5] -21.9% | [6] -1.7%

O=C(O)C12CCCCC1CCCC2 (centres undefined)
inactive: [1] 11.4% | [2] 31.2% | [3] -6.25% | [4] 26.1% | [5] -0.75% | [6] 10.7%

Cc1cc(N(CCC#N)CCC#N)ccc1/C=C(\NC(=O)/C=C/c1ccccc1)C(=O)Nc1ccc(Cl)cc1
inactive: [1] -7.1% | [2] -15.1% | [3] 2.2% | [4] 1.7% | [5] 3.9% | [6] -1.65%

O=[N+]([O-])c1ccc(N=P(c2ccccc2)(c2ccccc2)c2ccccc2)n2nnnc12
inactive: [1] 1.25% | [2] -27.8% | [3] -4.65% | [4] -10.2% | [5] -15.2% | [6] -6.85%

CCNCC(=O)Nc1ccc2c(c1)C(=O)c1ccc(NC(=O)CNCC)cc1C2=O
inactive: [1] 20.9% | [2] 28.5% | [3] 29.2% | [4] -4.55% | [5] 3.85% | [6] 50.8%

CCCS(=O)(=O)N/N=C(\C)c1cccs1
inactive: [1] 3.65% | [2] -8.1% | [3] 3.25% | [4] -35.5% | [5] 1.35% | [6] -4.2%

C=C1CC(OC(=O)c2ccc([N+](=O)[O-])cc2)C1
inactive: [1] 1.5% | [2] -16.6% | [3] -16.5% | [4] -8.65% | [5] 3.7% | [6] -8.5%

Nc1nc(-c2ccc(Cl)c(Cl)c2)cc(-c2cc(-c3ccc(Cl)c(Cl)c3)nc(N)n2)n1
inactive: [1] 24.9% | [2] 2.55% | [3] 7.55% | [4] 21.6% | [5] 4.2% | [6] 11%

c1ccc(N2C3Sc4ncccc4C2Sc2ncccc23)cc1
inactive: [1] -20.4% | [2] 2.8% | [3] 16.6% | [4] 6.1% | [5] -1.05% | [6] 7.85%

NS(=O)(=O)c1ccc(NC2(C(=O)O)CCCC2)cc1
inactive: [1] -18.4% | [2] -9.3% | [3] -0.9% | [4] -9.4% | [5] -38.5% | [6] -21.5%

CCOC(=O)C1=C(C(=O)c2ccccc2)C(c2ccc(Cl)cc2Cl)C(C(=O)c2ccccc2)=C(C(=O)OCC)N1
inactive: [1] -11.3% | [2] -8.2% | [3] -16.6% | [4] -3.45% | [5] -9% | [6] -1.5%

CCCSc1ccc2c3c(cccc13)C(=O)OC2=O
inactive: [1] 47.5% | [2] 42.9% | [3] 46% | [4] 45.6% | [5] 57.7% | [6] 27.5%

O=C(NCCCCC(Br)C(=O)O)c1ccccc1 (centres undefined)
inactive: [1] -30% | [2] -5.5% | [3] -33.4% | [4] -53.2% | [5] -1.55% | [6] -34.9%

Cc1cc(S(=O)(=O)O)cc(Cl)c1N
inactive: [1] -11.3% | [2] -27.9% | [3] -0.85% | [4] -0.5% | [5] -23.8% | [6] -9.4%

Cc1ccc(C)c(NC(=O)OC/C=C/c2ccccc2)c1
inactive: [1] -1.2% | [2] 29.2% | [3] 19.9% | [4] -10.9% | [5] 26.7% | [6] 41.2%

CN(C)CCN(CCN(C)C)CCN(C)C
inactive: [1] 6.85% | [2] -21.5% | [3] 12.3% | [4] 9.45% | [5] 25.1% | [6] 14.6%

NC(CCCCNC(=O)OCc1ccccc1)C(=O)OCc1ccccc1 (centres undefined)
inactive: [1] -15.2% | [2] -20.4% | [3] -9.7% | [4] 15.6% | [5] -0.75% | [6] -18.5%

CN(NC(=O)c1ccco1)C1=NCCCCN1
inactive: [1] -11.8% | [2] -10.6% | [3] -15.3% | [4] -16.6% | [5] -10.2% | [6] 0.3%

N#CC(C(=O)CCCC(=O)Nc1ccccc1[N+](=O)[O-])c1ccc(Cl)cc1Cl (centres undefined)
inactive: [1] -10.2% | [2] -22.6% | [3] -36.8% | [4] -41.5% | [5] 0.65% | [6] -26.6%
